Laboratory results from PubChem BioAssay AID652141 (The Scripps Research Institute Molecular Screening Center, 2013).
The whole screen tested about 5,600 compounds, of which about 4,500 (80%) were called active. So high a share suggests a set chosen from earlier hits. These entries were drawn from the full list. Unmarked numbers belong to inactive results. Rule as the data show it: active = inhibition above about 10%; inactive = the rest.

Experiment: inhibition of coupled GDH and TPI enzymes – biochemical, fluorescence, high throughput, artefact control for M. tuberculosis FBA inhibitor project (AID 652141)
Conditions: GDH-TPI coupled enzyme counterscreen, at 1 µM, hits give high values

Row | SMILES | inhibition
1 | CCOC(=O)c1cc2cc(C)ccc2[nH]1 | 42.5% (active)
2 | CC(C)c1nc(N2CCOCC2)c(C#N)c2c1COC(C)(C)C2 | 32.5% (active)
3 | COCCCn1c(C(=O)NC2CCCCC2)cc2c(=O)n3cccc(C)c3nc21 | 53.1% (active)
4 | Cc1ccc(-c2nc3ccccc3[nH]c2=O)cc1 | 61.1% (active)
5 | CC12CCC(C(=O)N3CCN(c4ncccn4)CC3)(c3nc4ccccc4nc31)C2(C)C (stereo unspecified) | 143% (active)
6 | CCc1cc(=O)oc2c(C)c(OCC(=O)N3CC[C@@]4(O)CCCC[C@H]4C3)ccc12 | 99.4% (active)
7 | CCCCn1c(-c2cccc(C)c2)nc2cc3[nH]c(=O)c(C(C)C)nc3cc21 | 33.5% (active)
8 | Cc1nn(C)c(Oc2ccccc2)c1CCNS(=O)(=O)c1ccc(F)cc1 | 124% (active)
9 | CCOC(=O)c1c(-c2ccccc2)oc2ccc(OCC(=O)NN)cc12 | 74.7% (active)
10 | Cc1cc(OCc2cc(C(=O)O)oc2C)c2c3c(c(=O)oc2c1)CCCC3 | 89.5% (active)
11 | Cc1cc(C)nc(SCc2cn3c(C)cc(C)nc3n2)n1 | 69.3% (active)
12 | Cc1ccc(C2Nc3ccccc3C(=O)N2CCN2CCNC2=O)cc1 (stereo unspecified) | -5.86%
13 | CN(C)CCCNC(=O)c1ccc2[nH]c3ccccc3c2c1 | 96.7% (active)
14 | CCc1c(C)c2ccc(OC3CCCCC3=O)cc2oc1=O (stereo unspecified) | 78% (active)
15 | COc1ccc(NC(=O)CN(C)C(=O)c2cc(-c3ccc(C)o3)nc3ccccc23)cc1 | 61.4% (active)
16 | O=C(CCc1ccccc1)Nc1cccc(-c2nnc(-c3ccco3)o2)c1 | 69.8% (active)
17 | Cc1cc(=O)oc2c1ccc1ccccc12 | 71.6% (active)
18 | CNc1nc(-c2ccccc2)cc(-c2ccccc2)n1 | 73.9% (active)
19 | COc1ccc(C2NC(=O)c3ccccc3N2)cc1 (stereo unspecified) | 122% (active)
20 | CC(C)(C)OC(=O)NNc1c2ccccc2nc2ccccc12 | -5.25%
21 | C[C@H]1CN([C@@H](C)CO)C(=O)c2cc(Br)cnc2O[C@H]1CN(C)S(=O)(=O)c1cccs1 | 2.73%
22 | O=C(NCc1cccc(Cl)c1)C1=CC=CN2CCS(=O)(=O)N=C12 | -4.53%
23 | CC(C)n1c(-c2cccs2)nc2ccccc21 | 68.4% (active)
24 | Cc1cc(C)c2c(n1)sc1c(=O)n(-c3ccccc3)c(=O)[nH]c12 | 62.5% (active)

Row | SMILES | inhibition
25 | CC(C)C1Nc2c(C(=O)O)cccc2C(Nc2ccccc2C(=O)O)C1(C)C (stereo unspecified) | 87.3% (active)
26 | Nc1ccccc1C(=O)NC1CCCCNC1=O (stereo unspecified) | 141% (active)
27 | COc1ccc2oc(=O)c(C(=O)NCc3ccccn3)cc2c1 | -4.05%
28 | c1cc(-c2ccc3[nH]ccc3c2)n2ccnc2c1 | 62.4% (active)
29 | CCOc1ccccc1C1CC(c2ccccc2)Nc2nc(N)nn21 (stereo unspecified) | 132% (active)
30 | CCc1c(C)nc2cc(-c3cccs3)[nH]n2c1=O | 19.6% (active)
31 | C=CCn1cc(-c2cccc(C(F)(F)F)c2)cc(C#N)c1=O | -2.28%
32 | Nc1ccccc1-c1nc2ccncc2[nH]1 | 0.69%
33 | c1ccc(Cc2c(-c3ccco3)nc3c4ccccc4ccn23)cc1 | 95.6% (active)
34 | O=C(O)Cc1sc(-c2ccc(C(=O)O)cc2)nc1-c1ccccc1 | -7.95%
35 | CCN(CC)c1ccc2cc(C(=O)O)c(=O)oc2c1 | 17.4% (active)
36 | CCOC(=O)c1[nH]c2ccc(OC)cc2c1NC(=O)N1CCOCC1 | 100% (active)
37 | CCCN(C(=O)CSc1nnc(N)s1)c1c(N)n(Cc2ccccc2)c(=O)[nH]c1=O | 48% (active)
38 | COCCCNC(=O)/C(C#N)=C/c1c(N2CCCCCC2)nc2ccccn2c1=O | 50.5% (active)
39 | Fc1ccc(COc2cccc(-c3n[nH]c(=S)o3)c2)cc1 | 137% (active)
40 | COc1ccc(-c2cn3ccc(C)cc3n2)cc1 | -5%
41 | Cc1nc(NCCN)c(C#N)c2c1COC(C)(C)C2 | 76.9% (active)
42 | C=CCNC(=O)c1ccc2c3n(nc2c1)-c1ccc(C)cc1CO3 | 160% (active)
43 | O=C1NC(c2cccc(Cl)c2)Nc2ccccc21 (stereo unspecified) | 84.8% (active)
44 | CCOC(=O)c1[nH]c2ccc(OC)cc2c1NC(=O)CCN1CCN(Cc2ccccc2)CC1 | -6.9%
45 | CCN(C(=O)Nc1cccc2ccccc12)c1ccccc1 | 118% (active)
46 | COc1ccc2oc(=O)c(C(=O)N3CCCC3)cc2c1 | 99.7% (active)
47 | CCCn1c(=O)c(-c2ccccc2)c(O)c2ccccc21 | 75.9% (active)
48 | CCc1cc(=O)oc2cc(C)cc(OCC(=O)N3CCC[C@@H]3C(=O)O)c12 | 54.6% (active)

Row | SMILES | inhibition
49 | CCCc1cc(=O)n2[nH]c(C)c(-c3ccc(Cl)cc3)c2n1 | 108% (active)
50 | CC(C)(C)Nc1c(-c2cccs2)nc2ccccn12 | 114% (active)
51 | CN(CCNC(=O)c1cc2c(-c3ccccc3F)nn(C)c2s1)C1CCCCC1 | 183% (active)
52 | C[C@H](O)[C@@H]1C(=O)N2CCc3c([nH]c4ccccc34)[C@@H]2C[C@@H]1N(C)C(=O)Nc1ccc(F)cc1 | 182% (active)
53 | Cc1cccc(NC(=O)c2sc3nc(N4CCOCC4)c4c(c3c2N)CCCC4)c1 | 77% (active)
54 | Cc1ccc(-c2nc(C#N)c(NCCCn3ccnc3)o2)cc1 | 34.1% (active)
55 | Cc1c(Cc2ccccc2)c(=O)oc2cc(OCC(N)=O)ccc12 | 899% [above what the read-out allows, likely interference] (active)
56 | CCOc1ccc2nc(Nc3nc4ccc(NC(C)=O)cc4s3)sc2c1 | 13.8% (active)
57 | COC(=O)c1cc(-c2cccs2)nc2ccccc12 | 96.2% (active)
58 | COc1ccc(C2CC(c3cccs3)=NN2c2ccccc2)cc1 (stereo unspecified) | 23.7% (active)
59 | CC1(C)CC(=O)c2cc(OCC(=O)NCC3CCCO3)ccc2O1 (stereo unspecified) | -4.8%
60 | Cc1nc2ccc(NC(=O)N3CCC(c4ccccc4)C3)cc2nc1C (stereo unspecified) | 70.1% (active)
61 | CN(CCOc1ccccc1)C(=O)c1cc(-c2ccco2)nc2ccccc12 | -2.35%
62 | CCOC(=O)NN1C(=O)c2ccccc2NC1c1cccc(O)c1 (stereo unspecified) | 100% (active)
63 | COc1ccc(CNC(=O)c2c[nH]c3c(OC)cc(OC)cc3c2=O)cc1 | -3.81%
64 | COc1ccc2[nH]c3c(=O)n(Cc4ccco4)cnc3c2c1 | -2.61%
65 | CN(C)Cc1c(O)ccc2c(=O)c(-c3ccccc3Cl)coc12 | 3.78%
66 | Cc1cc(=O)oc2c3c(cc(OCC(=O)NCC(O)c4ccccc4)c12)OC(C)(C)CC3 (stereo unspecified) | 46.9% (active)
67 | CCCCN(CCCC)CC(O)Cn1c2ccccc2c(=O)c2ccccc21 (stereo unspecified) | 87.8% (active)
68 | COc1ccc(-n2cc(CNC3CCOCC3)c(-c3cccc(F)c3)n2)cc1 | 15.8% (active)
69 | O=C(O)/C=C/c1cn(-c2ccccc2)nc1-c1cccs1 | 76.6% (active)
70 | Cc1cc(=O)n2[nH]c(-c3cccc(Cl)c3)cc2n1 | 82.4% (active)
71 | COCCNc1cc(-c2ccccc2)nc2cc(-c3cccc(F)c3)nn12 | 133% (active)
72 | CC(=O)N1C(=O)/C(=C2\SC(=S)N(NC(=O)c3ccc(O)cc3)C2=O)c2ccccc21 | -2.52%

Row | SMILES | inhibition
73 | CCCC1OC23CCCCC2C(C#N)(C#N)C1(C#N)C(=N)O3 (stereo unspecified) | -5.15%
74 | O=C(Nc1cccc2ccccc12)N1CCC2(CC1)OCCO2 | 93.7% (active)
75 | CC[C@@H]1Cc2cc(O)ccc2C2=C1c1ccc(O)cc1C[C@H]2CC | 79.8% (active)
76 | Cn1cc(-c2ccccc2)cc(C#N)c1=O | 79.8% (active)
77 | CCOc1c2ccc(C(=O)NC3CCCc4ccccc43)cc2nn1CC (stereo unspecified) | 7.23%
78 | Cc1ccc(S(=O)(=O)N2CCN(C(=O)CSc3cc(C)ccc3C)CC2)c(C)c1 | 108% (active)
79 | COCc1cc(=O)n2[nH]c(C)c(-c3ccccc3)c2n1 | 39.7% (active)
80 | Cc1ccc(-n2c(=O)c(C#N)cc3c(=O)n4ccccc4nc32)cc1C | 19.5% (active)
81 | CCC(=O)Nc1ccc2nn(-c3ccc(F)cc3)nc2c1 | 70% (active)
82 | O=C(NCCCN1CCOCC1)c1cnn2c(-c3ccccc3)cc(-c3ccccc3)nc12 | 79.2% (active)
83 | COc1ccc2c3c(c(=O)oc2c1OCC(=O)C(C)(C)C)CCCC3 | 51% (active)
84 | Cc1ccc(NC(=O)CN(C)C(=O)COC(=O)c2nccnc2N)cc1 | -3.67%
85 | CC1(C(=O)NCc2ccc(F)c(F)c2)Cc2c(-c3ccc4c(c3)OCO4)ccnc2O1 (stereo unspecified) | 108% (active)
86 | N#Cc1c(N2CCCCC2)nc(N)c2c(N)nc(SCC(=O)O)cc12 | 8.17%
87 | COc1ccc(-c2nc3cc(C)ccn3c2NC2CCCCC2)cc1SC1CCCCC1 | 41.2% (active)
88 | CN(C)S(=O)(=O)c1ccc(N/C=C(\[N+](=O)[O-])S(=O)(=O)c2ccccc2)cc1 | -5.04%
89 | O=C(c1cc(-c2ccc(Cl)s2)nc2ccccc12)N1CCOCC1 | 83% (active)
90 | CC(=O)N1CCN(C(=O)c2cc(-c3ccc(Cl)s3)nc3ccccc23)CC1 | -3.53%
91 | COCCCNC(=S)NCCNc1nc2cc(C)c(C)cc2cc1C#N | 60.5% (active)
92 | COc1ccc2c(c1OC)C(=O)N(c1ncn[nH]1)C2 | 53% (active)
93 | CC(C)=NN1C(=O)c2ccccc2NC1(C)C | 121% (active)
94 | O=C1C(=O)N(c2ccccc2)C(c2ccccc2)C1c1ccccc1 (stereo unspecified) | 0.69%
95 | Oc1ccccc1C1=NN(c2ccccc2)C(c2ccccc2)C1 (stereo unspecified) | 84% (active)
96 | CCOc1c2ccc(C(=O)NCc3ccc4c(c3)OCO4)cc2nn1C | 68.1% (active)
